# Laboratory results published in PubChem BioAssay (NCATS).
# Results filed as inconclusive are left out. A call without a number means that no potency is given here. A number with no mark means an inactive call. The source made the active and inactive calls. The call rests on the fitted dose curve; in most records, active means well fitted curve in the direction sought with a large enough effect; inconclusive means small, poorly fitted or top-dose-only effect, or another doubt; inactive means no such curve, though single readings can be large or run the other way. Numbered stars: 1 amine (or outer) side, 2 acyl side, 3 side chain; on linkers, the order of the positions; unused ones are H or OH. Square brackets hold non-standard residues; d marks the D form. Peptide text beside a SMILES is read from it. ξ: configuration not given here. X1 = CCCCCCCCCC(=O)[C@H](C(=O)[*:2])[C@@H]1CNC(=O)[C@@H](N[*:1])CS1; X4 = O=C(C1CC2(c3ccc(O)cc3)c3ccccc3NC2N1[*:1])[*:2]; ξW = NC(Cc1c[nH]c2ccccc12)C(=O)O; ξY = NC(Cc1ccc(O)cc1)C(=O)O
# Experiment: HPAF-II 12hr Apoptosis Induction qHTS against the NCATS CANVASS Library (AID 1347358)
# Conditions: HPAF-II caspase-3/7 Caspase-Glo luminescence; series mostly up to 46.1 µM
# From the text: Natural products and their derivatives continue to be wellsprings of nascent therapeutic potential. However, many laboratories have limited resources for biological evaluation, leaving their previously isolated or synthesized compounds largely or completely untested. To address this issue, the Canvass library of natural products was assembled (https://tripod.nih.gov/canvass), in collaboration with academic and industry researchers, for quantitative high-throughput screening (qHTS) across a diverse set of cell-based and biochemical assays. The pure (>85% purity by liquid chromatography/mass spectrometry [LC/MS]) Canvass library of 346 natural products were submitted by 45 academic laboratories and companies around the world. We collected pure natural products to circumvent deconvolution and structure elucidation due to time and resource limitations. The library was formatted into 1536-well plates and evaluated in 50 qHTS (in an 11-pnt concentration series) bioassays with broad scope of disease-relevant mechanisms. The resulting data set from 50 different assays was then systematically analyzed to identify overall trends and specific natural products with interesting biological activities. Reported herein are the results of each individual qHTS and their corresponding assay protocol. The Caspase-Glo (R) (Promega) is a homogeneous, luminescent assay that measures caspase activity. The detection substrate contains tetrapeptide sequence DEVD in an "add-mix-measure" format. The reagent generates a luminescent signal produced by a thermostable luciferase. The luminescence is proportional to the amount of caspase activity in the assay reaction. National Center for Advancing Translational Sciences (NCATS), Rockville, MD National Institute of Health (NIH), Bethesda, Maryland
# Cancer Cell Apoptosis Assay 1. In a 1536 well, white solid bottom tissue culture plates (Corning 7494), HPAF-II cancer cells in DMEM + 10% FBS + 1% P/S media were dispensed in each well at a final concentration of 500 cells / well (5uL volume) using the Multidrop Combi (Thermo Fisher Scientific) dispenser. 2. Compounds were pin transferred (~23nL volume) via Wako Pin-tool (Wako Automation, Richmond VA) equipped with a 1536 pin head. The assay plates were treated with compounds in a concentration series with a final concentration range of 0.17nM to 103uM. 3. Doxorubicin was used as a control in a 16pnt titration (1mM; 1:2 dilution; 16-points; n = 2; column 3, rows 1 - 32) and was pin transferred via Wako Pin-tool equipped with a 1536 pin head. The final concentration range of doxorubicin is 0.1nM - 4uM. 4. The assay plates were incubated for 12 hours at 37 degrees C/5% CO2/95% Rh. 5. 3uL Caspase-Glo 3/7 (R) (Promega) detection reagent was then added to the assay plates (columns 2 - 48, rows 1 - 32) and incubated at room temperature, covered from light, for 15 min. 6. Luminescence signal was acquired via the ViewLux plate reader (PerkinElmer) using a clear filter, 20 second exposure and 2x binning settings.
SMILES,Potency,caspase activation
CC[C@H](C)[C@H](NC(=O)C(Cc1ccc(O)cc1)NC(=O)C(Cc1c[nH]c2ccccc12)NC(=O)[C@H](C)N)C(=O)N1C(C(=O)NC(Cc2ccc(O)cc2)C(=O)O)CC2(c3ccc(O)cc3)c3ccccc3NC12 (stereo not given in full) (H-A[ξW][ξY]I[X4][ξY]-OH),inactive,–
CC(C)=CCC/C(C)=C/Cc1c(O)c(CC=C(C)C)c(O)c2c(=O)c3cc(O)ccc3oc12,inactive,–
CCCCCCCCCCCCCCCC(=O)OC/C=C(\C)CCCC(C)CC(C)C(C)C (stereo not given),inactive,–
CO[C@@H]1[C@H](O)[C@@H](C)O[C@@H](OC[C@H]2/C=C/C=C/C(=O)C(C)C[C@H](C)C(O[C@@H]3O[C@H](C)CC4(OC(=O)O[C@@H]4C)C3O)[C@@H](C)/C=C/C(=O)OC2C)[C@@H]1OC (stereo not given in full),inactive,–
O=c1cc(-c2ccc(O)c(O[C@@H]3O[C@H](CO)[C@@H](O)[C@H](O)[C@H]3O)c2)oc2cc(O[C@@H]3O[C@H](CO)[C@@H](O)[C@H](O)[C@H]3O)cc(O)c12,inactive,–
CCC1=C2CCCN3C(=O)O[C@H]([C@H]1OC(C)=O)[C@H]23,inactive,–
C[C@@H]1C(=O)[C@]23CC[C@H]1C[C@]21O[C@H]2C(C)(C)C=CC(=O)[C@]23COC1=O,inactive,–
CN1C(=O)C2C(N=CN2C)N(C)C1=O (stereo not given),inactive,–
COc1cc(/C=C/C(=O)O)ccc1O,inactive,–
C=C1C(=O)O[C@H]2[C@H]1CC/C(CO)=C\CC[C@@]1(C)O[C@@H]21,inactive,–
C/C1=C\CC(=O)/C=C/C=C\c2csc(n2)[C@@H](C)NC(=O)C[C@@](S)([C@@H](C)C(=O)O)CC1,inactive,–
CO[C@H]1/C=C/CC[C@@H](S[C@@H]2O[C@H](CO)[C@@H](O)[C@H](O)[C@H]2O)CC(=O)O[C@@H](/C(C)=C/[C@H](C)C(=O)CCCC2CC(=O)NC(=O)C2)[C@@H](C)[C@@H]1O,inactive,–
CCCCCCCCCC(=O)[C@@H]1C(=O)N[C@@H](CC(C)C)C(=O)N[C@H](C)C(=O)N2CCC[C@H]2C(=O)N[C@@H](C(C)C)C(=O)N[C@H]2CS[C@H]1CNC2=O (cyclo(L[dA]PV[X1])),inactive,–
COc1ccc2cc(NC(=O)C3=NO[C@H]4[C@H](O)C=C[C@@H](Cl)[C@@]4(O)C3)c(=O)oc2c1OC,inactive,–
CO[C@@H]1[C@H](O)[C@@H](C)O[C@@H](OC[C@@H]2C(C)OC(=O)/C=C/[C@H](C)C(O[C@@H]3O[C@H](C)CC4(OC(=O)O[C@@H]4C)C3O)[C@@H](C)CC(C)C(=O)CC[C@H]3OC23)[C@@H]1OC (stereo not given in full),inactive,–
CCCCCCCCC[C@@H]1C[C@@H]2CC[C@H]3[C@@H](C(=O)OCCCCN=C(N)N)[C@@H](C)N=C(N1)N23,inactive,–
CCC[C@@H](C)/C=C(\C)[C@H](O)[C@H](C)/C=C/CC[C@@H](O)[C@H](C)[C@H](O)[C@H](C)[C@H](O)[C@H](C)[C@H]1O[C@H]([C@H](C)C(=O)O)CC[C@@H]1C,inactive,–
O=C1C[C@@H](c2ccc(O)c(-c3c(O)cc(O)c4c3O[C@H](c3ccc(O)cc3)CC4=O)c2)Oc2cc(O)cc(O)c21,inactive,–
COc1ccc([C@@H]2c3cc(OC)c(OC)cc3C(=O)[C@H](C)C2C)cc1OC (stereo not given in full),–,2.3% [at 9.19 µM]
CO[C@@H]1C[C@@H](C[C@H]2CC[C@H](C)[C@H]([C@@H](C)C(=O)O)O2)O[C@]2(O[C@](C)([C@H]3CC[C@@](C)([C@@H]4O[C@@H]([C@H]5O[C@](C)(O)[C@H](C)C[C@@H]5C)C[C@@H]4C)O3)C[C@H]2C)[C@@H]1C,inactive,–

SMILES,Potency,caspase activation
CC1(C)C=Cc2c(ccc3c2OC[C@@H](c2ccc(O)cc2O)C3)O1,inactive,–
C/C1=C/[C@@H](C)[C@H](O)C/C=C/CC/C=C/C(=O)O[C@@H]1[C@H](C)C(=O)/C=C/CC1CC(=O)NC(=O)C1,inactive,–
C[C@@H]1O[C@@H](Oc2c(-c3ccc(O)cc3)oc3cc(O)cc(O)c3c2=O)[C@H](O)[C@H](O)[C@H]1O,inactive,–
COc1ccc(/C=C2\COc3cc(O)ccc3C2=O)cc1,inactive,–
C[C@H]1C[C@@H]([C@@H]2CC[C@]34O[C@H](CC[C@@]35C[C@H](C)C(=O)O5)CN24)OC1=O,inactive,–
C=C[C@@]1(C)CC[C@@H]([C@H](C)C(=O)/C=C/C(C)C)O1,inactive,–
C/C(=C\[C@H](C)C(=O)CCCC1CC(=O)NC(=O)C1)C(O)[C@@H](C)[C@H](O)C/C=C/CC/C=C/C(=O)O (stereo not given in full),inactive,–
C/C=C/c1cc(OC)c2c(c1)[C@@H](C)[C@H](c1ccc(O)c(OC)c1)O2,inactive,–
CC1=CC[C@@]2(C[C@@H]1O)[C@@H](C(=O)O)CC[C@H]2C(C)C,inactive,–
CC1(C)[C@H](Br)CC[C@]23C[C@]4(C)C(=O)CC12C[C@H]34,inactive,–
C=C1C[C@@]23C=CC(=O)[C@@](C)(CCC(=O)Nc4c(OC5O[C@H](CO)[C@@H](O)[C@H](O)[C@H]5O)ccc(C(=O)O)c4O)C2C[C@@H]1CC3 (stereo not given in full),inactive,–
C[C@@H]1O[C@@H](O[C@@H]2[C@@H](O)[C@H](O[C@@H]3[C@@H](O)[C@@H](O)C(O[C@H]4[C@H](OC(=O)[C@]56CCC(C)(C)C[C@H]5C5=CCC7[C@@]8(C)C[C@H](O)[C@H](O[C@@H]9C[C@H](CO)[C@@H](O)[C@H](O)[C@H]9O)[C@@](C)(CO)C8[C@H](O)C[C@@]7(C)[C@]5(C)CC6)OC[C@H](O)[C@@H]4O)O[C@H]3C)OC[C@H]2O)[C@H](O)[C@H](O)[C@H]1O (stereo not given in full),inactive,–
O=c1cc(-c2ccc(O)cc2)oc2c([C@@H]3OC(CO)[C@H](O)[C@@H](O)[C@H]3O)c(O)cc(O)c12 (stereo not given in full),inactive,–
C1=C2CCCN[C@@H]2[C@@H]2CCN3CCCC[C@@H]3[C@H](C1)C2,inactive,–
C=C1C[C@@]23C=CC(=O)[C@@](C)(CCC(=O)Nc4c(O)ccc(C(=O)O)c4O)C2C[C@@H]1CC3 (stereo not given in full),inactive,–
O=C(O)[C@@]12COC3(O)C1CCN1CC[C@H]3[C@@H]1c1c2[nH]c2ccccc12,inactive,–
C/C(=C\[C@H](C)C(=O)CCCC1CC(=O)NC(=O)C1)[C@@H]1OC(=O)/C=C/CC/C=C/C[C@@H](O)[C@@H]1C,inactive,–
OCc1ccc2ocnc2c1,inactive,–
CC1(C)CCC[C@]2(C)[C@@H]1CC[C@@]13C[C@@H](CC[C@H]12)C(C)(O)C3 (stereo not given in full),inactive,–
CC(=O)[C@@H]1[C@@H](O)C[C@H]2[C@]3(C)CC[C@H]4C(C)(C)CCC[C@]4(CO)[C@H]3C[C@H]3OC(=O)[C@@H]1[C@@]32C,inactive,–
